Our source for the inhibition values is ChEMBL document CHEMBL1961873, “Compounds: GSK PKIS; Assays: Nanosyn kinase panel” (2012).

Assay [1] addresses Tyrosine-protein kinase CSK (Homo sapiens) (UniProt P41240). The conditions noted are these: at 1 µM.
The target in assay [2] is T1, Discoidin domain-containing receptor 2 (Homo sapiens) (UniProt Q16832).
T1 sequence (whole entry): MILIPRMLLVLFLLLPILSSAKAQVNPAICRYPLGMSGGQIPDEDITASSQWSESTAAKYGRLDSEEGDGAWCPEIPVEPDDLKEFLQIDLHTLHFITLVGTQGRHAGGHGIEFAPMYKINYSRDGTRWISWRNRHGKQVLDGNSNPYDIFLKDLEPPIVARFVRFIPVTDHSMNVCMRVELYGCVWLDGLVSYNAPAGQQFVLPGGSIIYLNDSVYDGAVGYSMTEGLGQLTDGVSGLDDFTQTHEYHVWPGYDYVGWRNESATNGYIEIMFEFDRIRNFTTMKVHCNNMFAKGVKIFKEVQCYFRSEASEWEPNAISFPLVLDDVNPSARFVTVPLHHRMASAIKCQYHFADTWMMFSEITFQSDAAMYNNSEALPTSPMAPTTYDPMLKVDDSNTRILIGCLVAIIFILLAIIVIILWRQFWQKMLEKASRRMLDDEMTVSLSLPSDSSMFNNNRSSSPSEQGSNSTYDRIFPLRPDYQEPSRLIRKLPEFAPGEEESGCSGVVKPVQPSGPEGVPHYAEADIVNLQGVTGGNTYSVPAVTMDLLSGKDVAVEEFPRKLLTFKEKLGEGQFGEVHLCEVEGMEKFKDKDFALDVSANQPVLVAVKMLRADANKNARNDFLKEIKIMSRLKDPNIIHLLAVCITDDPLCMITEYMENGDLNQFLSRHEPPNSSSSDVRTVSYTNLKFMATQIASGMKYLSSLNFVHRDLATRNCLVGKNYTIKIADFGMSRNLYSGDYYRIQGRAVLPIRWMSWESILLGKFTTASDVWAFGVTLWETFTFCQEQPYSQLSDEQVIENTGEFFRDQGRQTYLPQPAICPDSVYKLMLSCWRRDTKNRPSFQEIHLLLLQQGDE
The conditions noted are these: at 0.1 µM.

Assay [3] has as its target T1, Discoidin domain-containing receptor 2 (Homo sapiens). The conditions noted are these: at 1 µM.
Assay [4] concerns the target Epidermal growth factor receptor (Homo sapiens) (UniProt P00533). The note with it: at 0.1 µM.
The target is the same in assay [5]. The conditions noted are these: at 1 µM.
Assay [6] concerns Epidermal growth factor receptor (Homo sapiens), P00533 [L858R]. The conditions noted are these: at 0.1 µM.
Chain of Epidermal growth factor receptor (Homo sapiens), P00533 [L858R] (P00533 whole entry L858R): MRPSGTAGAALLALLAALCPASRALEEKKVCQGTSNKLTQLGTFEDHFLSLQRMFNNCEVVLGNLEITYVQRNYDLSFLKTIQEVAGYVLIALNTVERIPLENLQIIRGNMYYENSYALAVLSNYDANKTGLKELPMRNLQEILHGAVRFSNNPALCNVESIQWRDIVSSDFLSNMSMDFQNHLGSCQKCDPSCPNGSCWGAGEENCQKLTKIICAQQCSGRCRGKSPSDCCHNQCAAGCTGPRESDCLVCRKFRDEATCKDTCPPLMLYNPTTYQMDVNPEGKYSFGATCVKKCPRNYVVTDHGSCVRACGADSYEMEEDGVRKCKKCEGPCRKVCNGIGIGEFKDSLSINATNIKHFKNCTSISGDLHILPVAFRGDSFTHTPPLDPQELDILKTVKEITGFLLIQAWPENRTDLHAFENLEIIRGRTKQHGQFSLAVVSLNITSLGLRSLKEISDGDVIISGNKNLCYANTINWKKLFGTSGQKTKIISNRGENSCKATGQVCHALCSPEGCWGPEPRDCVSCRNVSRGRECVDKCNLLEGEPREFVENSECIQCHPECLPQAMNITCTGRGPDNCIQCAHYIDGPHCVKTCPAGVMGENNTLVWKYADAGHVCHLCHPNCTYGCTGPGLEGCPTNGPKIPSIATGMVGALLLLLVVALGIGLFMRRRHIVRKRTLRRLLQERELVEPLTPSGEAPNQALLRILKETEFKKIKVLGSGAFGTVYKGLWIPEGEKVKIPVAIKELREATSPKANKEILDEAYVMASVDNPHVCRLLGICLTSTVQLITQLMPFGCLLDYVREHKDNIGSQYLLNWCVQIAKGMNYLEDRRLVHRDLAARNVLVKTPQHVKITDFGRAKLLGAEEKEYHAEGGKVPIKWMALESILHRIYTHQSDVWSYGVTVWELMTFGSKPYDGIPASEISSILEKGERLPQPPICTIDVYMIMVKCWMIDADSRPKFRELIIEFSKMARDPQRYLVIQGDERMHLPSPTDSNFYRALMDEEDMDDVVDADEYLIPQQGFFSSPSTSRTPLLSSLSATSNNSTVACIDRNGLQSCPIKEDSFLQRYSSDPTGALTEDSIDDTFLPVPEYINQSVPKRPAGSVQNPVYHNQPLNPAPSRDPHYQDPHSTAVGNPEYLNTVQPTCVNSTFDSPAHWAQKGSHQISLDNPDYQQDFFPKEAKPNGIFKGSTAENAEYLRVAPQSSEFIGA
For assay [7] the test system is unchanged. The conditions noted are these: at 1 µM.
In assay [8] the test system is Epidermal growth factor receptor (Homo sapiens), P00533 [L861Q]. The note with it: at 0.1 µM.
Chain of Epidermal growth factor receptor (Homo sapiens), P00533 [L861Q] (P00533 whole entry L861Q): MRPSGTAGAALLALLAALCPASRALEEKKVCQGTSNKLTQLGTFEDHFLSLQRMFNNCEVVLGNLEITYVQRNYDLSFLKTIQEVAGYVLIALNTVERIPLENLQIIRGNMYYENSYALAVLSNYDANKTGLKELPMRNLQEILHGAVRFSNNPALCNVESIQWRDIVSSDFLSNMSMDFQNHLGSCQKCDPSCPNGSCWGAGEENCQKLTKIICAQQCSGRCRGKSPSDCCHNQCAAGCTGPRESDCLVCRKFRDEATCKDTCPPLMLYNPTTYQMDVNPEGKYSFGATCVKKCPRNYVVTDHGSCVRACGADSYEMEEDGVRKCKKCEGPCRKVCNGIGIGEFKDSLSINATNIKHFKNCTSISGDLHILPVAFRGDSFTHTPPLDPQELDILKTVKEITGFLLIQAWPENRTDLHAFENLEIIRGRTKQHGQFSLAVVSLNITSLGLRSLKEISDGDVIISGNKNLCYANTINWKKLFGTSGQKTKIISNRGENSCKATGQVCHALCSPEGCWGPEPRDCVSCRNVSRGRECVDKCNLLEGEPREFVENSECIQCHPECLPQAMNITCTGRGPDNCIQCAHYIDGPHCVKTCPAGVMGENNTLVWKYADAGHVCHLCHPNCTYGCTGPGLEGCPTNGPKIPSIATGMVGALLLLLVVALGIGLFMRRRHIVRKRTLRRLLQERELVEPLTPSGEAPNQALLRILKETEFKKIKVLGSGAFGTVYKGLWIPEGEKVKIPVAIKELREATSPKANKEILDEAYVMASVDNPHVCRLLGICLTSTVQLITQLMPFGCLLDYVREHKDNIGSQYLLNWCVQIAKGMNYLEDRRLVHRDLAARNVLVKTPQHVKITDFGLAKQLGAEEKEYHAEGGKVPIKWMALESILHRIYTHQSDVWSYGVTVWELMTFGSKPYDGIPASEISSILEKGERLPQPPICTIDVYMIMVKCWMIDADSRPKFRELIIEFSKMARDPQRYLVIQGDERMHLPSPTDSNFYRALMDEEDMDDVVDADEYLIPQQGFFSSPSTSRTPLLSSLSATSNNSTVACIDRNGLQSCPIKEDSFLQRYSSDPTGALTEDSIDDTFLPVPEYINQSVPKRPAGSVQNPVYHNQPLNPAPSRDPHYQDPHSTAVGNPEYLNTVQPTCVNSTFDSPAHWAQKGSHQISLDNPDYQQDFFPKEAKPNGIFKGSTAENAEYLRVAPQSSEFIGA
Assay [9] shares this test system. The note with it: at 1 µM.
Assay [10] has as its system Epidermal growth factor receptor (Homo sapiens), P00533 [T790M]. The conditions noted are these: at 0.1 µM.

Molecules are shown by their SMILES.

Chain of Epidermal growth factor receptor (Homo sapiens), P00533 [T790M] (P00533 whole entry T790M): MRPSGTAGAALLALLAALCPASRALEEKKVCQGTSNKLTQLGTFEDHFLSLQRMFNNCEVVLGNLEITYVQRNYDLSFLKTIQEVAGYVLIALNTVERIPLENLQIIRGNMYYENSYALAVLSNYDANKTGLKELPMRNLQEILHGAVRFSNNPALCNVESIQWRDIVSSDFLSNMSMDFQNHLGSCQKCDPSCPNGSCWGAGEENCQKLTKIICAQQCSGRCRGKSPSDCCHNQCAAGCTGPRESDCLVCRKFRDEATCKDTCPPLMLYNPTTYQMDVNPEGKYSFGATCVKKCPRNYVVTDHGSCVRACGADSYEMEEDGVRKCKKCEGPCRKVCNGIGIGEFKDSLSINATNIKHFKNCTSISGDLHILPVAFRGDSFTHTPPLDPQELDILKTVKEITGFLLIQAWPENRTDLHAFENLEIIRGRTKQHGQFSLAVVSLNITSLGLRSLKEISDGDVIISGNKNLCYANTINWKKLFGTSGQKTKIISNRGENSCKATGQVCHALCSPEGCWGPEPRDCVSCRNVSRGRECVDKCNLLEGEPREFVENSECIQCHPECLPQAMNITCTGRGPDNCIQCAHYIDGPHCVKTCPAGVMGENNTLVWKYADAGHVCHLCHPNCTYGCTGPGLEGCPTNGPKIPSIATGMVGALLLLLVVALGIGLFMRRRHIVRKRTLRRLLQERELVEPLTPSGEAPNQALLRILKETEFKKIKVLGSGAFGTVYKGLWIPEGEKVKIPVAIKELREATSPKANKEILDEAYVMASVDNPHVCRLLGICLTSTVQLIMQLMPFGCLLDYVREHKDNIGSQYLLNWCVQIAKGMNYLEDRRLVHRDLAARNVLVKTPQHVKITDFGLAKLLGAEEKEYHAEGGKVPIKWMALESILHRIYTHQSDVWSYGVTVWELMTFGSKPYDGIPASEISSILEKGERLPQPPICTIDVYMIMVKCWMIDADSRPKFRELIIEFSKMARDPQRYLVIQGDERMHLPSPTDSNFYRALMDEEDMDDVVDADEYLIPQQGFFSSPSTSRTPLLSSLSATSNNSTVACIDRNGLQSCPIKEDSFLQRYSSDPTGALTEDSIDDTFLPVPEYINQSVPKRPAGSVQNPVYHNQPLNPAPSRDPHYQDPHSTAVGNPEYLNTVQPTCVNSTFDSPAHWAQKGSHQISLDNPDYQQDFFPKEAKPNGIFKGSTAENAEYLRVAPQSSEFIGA
Chain of Epidermal growth factor receptor (Homo sapiens) (P00533 whole entry): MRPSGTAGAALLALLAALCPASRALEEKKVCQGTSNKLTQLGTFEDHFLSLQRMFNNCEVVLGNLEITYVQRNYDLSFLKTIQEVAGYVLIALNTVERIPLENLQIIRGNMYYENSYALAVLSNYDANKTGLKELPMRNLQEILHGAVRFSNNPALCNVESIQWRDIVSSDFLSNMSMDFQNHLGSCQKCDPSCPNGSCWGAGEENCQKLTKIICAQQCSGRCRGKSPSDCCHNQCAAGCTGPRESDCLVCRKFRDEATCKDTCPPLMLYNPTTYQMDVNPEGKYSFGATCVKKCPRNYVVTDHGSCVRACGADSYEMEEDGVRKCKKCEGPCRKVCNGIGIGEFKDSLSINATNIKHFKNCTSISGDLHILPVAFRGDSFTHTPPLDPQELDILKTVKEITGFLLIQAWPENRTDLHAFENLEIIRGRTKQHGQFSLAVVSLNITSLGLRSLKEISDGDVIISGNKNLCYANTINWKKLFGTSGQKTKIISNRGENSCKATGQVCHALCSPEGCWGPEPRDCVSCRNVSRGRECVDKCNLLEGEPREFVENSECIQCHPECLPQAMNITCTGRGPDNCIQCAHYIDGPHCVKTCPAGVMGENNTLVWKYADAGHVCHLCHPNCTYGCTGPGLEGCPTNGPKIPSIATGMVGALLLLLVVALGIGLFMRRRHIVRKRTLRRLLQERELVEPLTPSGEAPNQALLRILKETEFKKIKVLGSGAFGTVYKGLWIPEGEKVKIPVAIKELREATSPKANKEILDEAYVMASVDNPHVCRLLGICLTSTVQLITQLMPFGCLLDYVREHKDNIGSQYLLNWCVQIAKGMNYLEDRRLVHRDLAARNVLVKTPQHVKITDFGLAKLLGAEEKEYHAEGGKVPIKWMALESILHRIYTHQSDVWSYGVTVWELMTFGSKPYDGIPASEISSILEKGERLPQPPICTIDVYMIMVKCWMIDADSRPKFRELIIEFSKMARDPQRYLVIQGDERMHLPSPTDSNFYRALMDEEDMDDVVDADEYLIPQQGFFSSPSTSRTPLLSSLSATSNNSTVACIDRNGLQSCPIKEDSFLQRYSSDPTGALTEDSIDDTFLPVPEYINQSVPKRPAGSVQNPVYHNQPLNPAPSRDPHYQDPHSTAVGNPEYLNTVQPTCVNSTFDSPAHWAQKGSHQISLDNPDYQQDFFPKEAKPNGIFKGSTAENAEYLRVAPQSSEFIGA

On to `NC(=O)c1sc(-n2cnc3ccccc32)cc1OCc1ccccc1Br`, for which the inhibition (as a rule, the relative decrease from the control value, in per cent) in [1] was 2.18%; in assay [2] it was 1.76%; in assay [3], 1.6%; in assay [4], 1.88%; in [5], 0.93%; in [6], -0.06%. Also, the inhibition was found to be 5% in assay [7], 1.71% in assay [8], 2.89% in assay [9] and 1.26% in [10].
Turning to `COc1cccc(-n2nc(C)c3c(N/N=C(\C)c4ccncc4)ncnc32)c1`, the inhibition in [1] is 0.42%; in assay [2], 0.8%; in [3] it was 0.38%; in assay [4], 1.03%; in [5] it was 2.43%; in assay [6], -0.3%. The inhibition in [7] was 1.45%; in assay [8], -0.04%; in assay [9], 0.7%; in [10], -1.78%.
In the case of `COc1ccc(-c2nn3ncccc3c2-c2ccnc(Nc3cccc(C(F)(F)F)c3)n2)cc1`, the inhibition came to 7.02% in assay [1]; 2.63% in assay [2]; 22% in [3]; 9.51% in [4]; 19.1% in assay [5]; 4.1% in assay [6]. Moreover, the inhibition in assay [7] turned out to be 21.7%; in assay [8] it was 2.85%; in assay [9] it was 11.8%; in [10], 1%.
In the case of `Cc1cc(-c2ccccn2)cc(C)c1/C=C/c1cncc(-c2nn[nH]n2)c1`, the inhibition in assay [1] came out at 20.2%; in assay [2], 1.22%; in [3], 5.62%; in assay [4] it was 2%; in assay [5], 9.58%; in [6] it was 2.87%. Further, the inhibition in [7] is 4.85%; in assay [8], 2.42%; in assay [9], 5.99%; in assay [10], -0.39%.
For the compound `FC(F)(F)c1ccc(-c2nn3ncccc3c2-c2ccnc(Nc3ccc4c(c3)OCCO4)n2)cc1`, the inhibition in assay [1] was 6.46%; in assay [2], 8.59%; in [3], 24.9%; in [4], 6.78%; in assay [5], 19.2%; in assay [6], 5.78%. Further, the inhibition in assay [7] was 40.1%; in assay [8] it was 4.86%; in [9] it was 27.6%; in assay [10], 0.49%.
`NS(=O)(=O)c1ccc(NC=C2C(=O)Nc3ccc4ncsc4c32)cc1`: the inhibition in assay [1] was found to be 3.77%; in [2], 1.65%; in assay [3] it was 6.94%; in assay [4], 0.01%; in assay [5], 0.9%; in [6], 3.08%. The inhibition in [7] stood at 5.45%; in [8] it was 2.21%; in assay [9], 0.54%; in assay [10], 2.24%.
As to `CN(c1ccc(NC(=O)Nc2ccc(OC(F)(F)F)cc2)cc1)c1ccnc(Nc2cccc(S(N)(=O)=O)c2)n1`, the inhibition in assay [1] is 29.4%; in assay [2] it was 53.2%; in assay [3], 88.6%; in [4] it was -0.6%; in [5] it was 3.21%; in assay [6], 1.4%. Besides, the inhibition in assay [7] came out at 3.36%; in assay [8], 1.14%; in assay [9] it was 5.92%; in assay [10], 1.81%.
In the case of `COC(=O)c1cncc(/C=C/c2c(C)cc(O)cc2C)c1`, the inhibition worked out at 24.8% in assay [1]; 1.69% in assay [2]; 10.3% in [3]; 0.29% in assay [4]; 3.19% in [5]; 2.6% in [6]. The inhibition in [7] is 11.5%; in [8], 3.47%; in assay [9], 7.07%; in assay [10], 2.64%.
For the compound `Nc1nccc(-c2c(-c3ccc(F)cc3)nn3cc(C(F)(F)F)ccc23)n1`, the inhibition in assay [1] was 1.17%; in assay [2], 1.51%; in assay [3], 5.28%; in [4] it was -0.27%; in assay [5] it was 3.78%; in [6], 1.74%. Moreover, the inhibition in assay [7] is 11.4%; in assay [8], -0.3%; in assay [9], 3.8%; in assay [10], 0.44%.
For `O=C1Nc2ccc(-c3cccnc3)cc2C1=Cc1cc(Br)c(O)c(Br)c1`, the inhibition in assay [1] was -1.69%; in [2], 2.03%; in assay [3], 5.97%; in [4] it was -0.06%; in assay [5], 5.08%; in assay [6] it was 4.88%. Besides, the inhibition was 10.5% in assay [7], 2.92% in [8], 2.2% in assay [9] and 2.3% in assay [10].
Turning to `Cc1cc(Cl)cc2c1NC(=O)C2=NNc1ccc(S(N)(=O)=O)cc1`, the inhibition was 3.65% in [1]; 5.11% in assay [2]; 4.88% in [3]; 0.92% in [4]; 1.34% in assay [5]; 0.35% in [6]. The inhibition came out at 4.79% in assay [7], 1.56% in assay [8], 4.09% in assay [9] and 1.21% in assay [10].
Take `Cc1ccc(Nc2ccnc(Nc3cccc(C(N)=O)c3)n2)cc1O`: the inhibition in assay [1] is 35.4%; in assay [2], 5.32%; in assay [3] it was 30%; in assay [4] it was -1.74%; in [5], 11.7%; in [6] it was 5.83%. Besides, the inhibition in assay [7] amounted to 32%; in [8], 4.18%; in [9], 13%; in assay [10], 3.21%.
As to `CCn1c(-c2nonc2N)nc2ccc(F)cc21`, the inhibition in [1] was found to be 8.91%; in [2], 0.92%; in assay [3], 4.58%; in [4], 12.1%; in assay [5], 13.4%; in [6], 4.05%. In addition, the inhibition in assay [7] was 12.7%; in assay [8], 4.88%; in assay [9] it was 8.61%; in assay [10], 3%.
For `COC(=O)Nc1nc2cc(Oc3ccc(NC(=O)Nc4cccc(Br)c4)cc3)ccc2[nH]1`, the inhibition in assay [1] was determined as 3.27%; in assay [2], 98.2%; in assay [3] it was 93.7%; in assay [4], 1.74%; in assay [5] it was 3.19%; in assay [6] it was 5.58%. Further, the inhibition in assay [7] came to 5.33%; in assay [8], 3.01%; in assay [9], 4.1%; in assay [10], 2.15%.
On to `CCS(=O)(=O)c1ccc(OC)c(Nc2ncc(-c3cccc(OC)c3)o2)c1`, for which the inhibition was 10.6% in [1]; 3.76% in assay [2]; 20% in assay [3]; 1.96% in assay [4]; 8.46% in assay [5]; 6.95% in assay [6]. The inhibition in assay [7] worked out at 27.6%; in [8], 4.06%; in assay [9] it was 6.2%; in [10], 1.83%.
For `COc1cc2ncn(-c3cc(OCc4ccccc4S(C)(=O)=O)c(C#N)s3)c2cc1OC`, the inhibition in assay [1] was found to be 4.26%; in assay [2], 2.02%; in [3] it was 8.19%; in assay [4] it was 3.74%; in assay [5], 11.8%; in [6], 9.37%. In addition, the inhibition was determined as 45.8% in assay [7], 3.09% in assay [8], 8.31% in [9] and 3.02% in assay [10].
